The text below walks through data of PubChem BioAssay.

Test [1] deals with Albumin (Bos taurus) (UniProt P02769). The experiment in a line: compounds binding labelled BSA control protein – biochemical, small-molecule microarray, Alexa647 label, 635/667 nm fluorescence, artefact control for SMM control protein annotation, profiling panel (AID 1118).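 Note: score merges 667 nm emission intensity and signal-to-noise per printed compound spot.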 Conditions: BSA-A647 binding, fluorescence 635 nm, higher = more signal.
Test [2] in a line: probe aXIP binding to arrayed compounds – biochemical, NeuroSMM set, 635/667 nm fluorescence, primary screen (AID 1119).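 Note: probe is the protein aXip251-270 applied at 1 µg/mL to compound-printed slides; binding of probe to printed compounds measured as 667 nm fluorescence plus signal to noise.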 As to conditions: small-molecule microarray, higher = more signal, called active from +8 up or from −8 down.
Test [3] can be described thus: probe aNOTCH3 binding on compound microarray – biochemical, small-molecule microarray, 635/667 nm fluorescence, primary screen (AID 1120).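 Note: probe is a biotin-tagged antibody raised against NOTCH3 rather than NOTCH3 protein; score merges spot fluorescence near 667 nm with spot signal to noise.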 Conditions: higher = more signal.
Test [4] in a line: probe aNOTCH2 binding on compound microarray – biochemical, small-molecule microarray, 635/667 nm fluorescence, primary screen (AID 1121).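 Note: score merges feature fluorescence read at 667 nm with its signal to noise.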 Conditions: higher = more signal.
Test [5] deals with Carbonic anhydrase 2 (Homo sapiens) (UniProt P00918). In words: compounds binding carbonic anhydrase 2 – biochemical, small-molecule microarray, Alexa647-labelled CAII, profiling panel (AID 1122). As to conditions: CAII-A647 binding fluorescence, higher = more signal.
A short description of test [6]: COS7 lysate on small-molecule microarray, probe aHis, 635 nm (AID 1123).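 Note: z-score combines 667nm fluorescence intensity with signal-to-noise per printed compound spot.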 Conditions: COS7 cell lysate, fluorescence, higher = more signal.
Test [7] can be described thus: probe aLAP1 signal on lysate-treated microarray – cell lysate, small-molecule microarray, COS7 lysate, primary screen (AID 1124).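 Note: lysate comes from COS7 cells expressing LAP1 and is applied at 0.3 µg/mL; score merges spot fluorescence near 667 nm with signal-to-noise over triplicate slides.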 Conditions: probe aLAP1, fluorescence, higher = more signal.
For test [8], the system named is Sam68 (KHDRBS1). The experiment in a line: compounds binding KHDRBS1 protein – biochemical, small-molecule microarray, 635 nm fluorescence, primary screen (AID 1125).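 Note: score merges 667 nm channel intensity with signal to noise over triplicate slides.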 As to conditions: higher = more signal.
The test system of test [9] is Chordin-like protein 2 (CHRDL2). In words: compounds binding chordin-like 2 – biochemical, small-molecule microarray, 635 nm fluorescence, primary screen (AID 1126).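 Note: printed compound slides probed with Chrdl2 protein at 4 µg/mL for 1 h at 4 C; score merges 667 nm emission intensity with signal to noise over three replicate slides.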 Conditions: fluorescence 635 nm, higher = more signal.
For test [10], the target named is Concanavalin-A (Canavalia ensiformis) (UniProt P02866). The experiment in a line: compounds binding concanavalin A lectin – biochemical, small-molecule microarray, Alexa647 label, 635 nm, artefact control for SMM control protein annotation, primary screen (AID 1127).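 Note: z combines 667 nm emission intensity with signal-to-noise across three replicate slides.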 Conditions: ConA-A647 binding fluorescence, higher = more signal.
Test [11] can be described thus: compounds binding Alexa647 anti-His antibody – biochemical, small-molecule microarray, 635 nm fluorescence, artefact control for SMM control protein annotation, primary screen (AID 1128).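 Note: score merges feature fluorescence with signal-to-noise for each printed compound spot.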 Conditions: higher = more signal.
The test system of test [12] is Human papillomavirus type 1a E7 protein (residues 1-88). In words: HPV1a E7 small-molecule binders, primary screen, biochemical, small-molecule microarray, residues 1-88, 635 nm (AID 1129). Conditions: small-molecule microarray binding, fluorescence 635 nm; higher = more signal.
Test [13] concerns the target Focal adhesion kinase 1 (Homo sapiens) (UniProt Q05397). In words: PTK2 protein binding on printed compound slides – biochemical, small-molecule microarray, 635/667 nm fluorescence, BSA, DTT, primary screen (AID 1130).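 Note: composite of spot emission at 667 nm and signal to noise over triplicate slides.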 Conditions: 635 nm fluorescence, higher = more signal.
For test [14], the system named is Fibrinogen (Alexa647-labelled). In words: Alexa647-fibrinogen binding to printed small molecules – biochemical, small-molecule microarray, 635/667 nm fluorescence, artefact control for SMM control-protein annotation, profiling panel (AID 1131).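 Note: z-score merges 667 nm fluorescence with per-spot signal-to-noise over triplicate slides.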 Conditions: fibrinogen-A647 binding fluorescence, higher = more signal.
For test [15], the target named is Follistatin (Homo sapiens) (UniProt P19883). In words: FST protein binding to printed compounds – biochemical, small-molecule microarray, 635/667 nm fluorescence, primary screen (AID 1132). As to conditions: 635 nm fluorescence, higher = more signal.
Test [16] deals with Fibroblast growth factor 2 (Homo sapiens) (UniProt P09038). In words: basic fibroblast growth factor binding to printed compounds – biochemical, small-molecule microarray, 635/667 nm fluorescence, primary screen (AID 1133). As to conditions: FGF2, fluorescence 635/667, higher = more signal.
Test [17] can be described thus: JC-1 mitochondrial potential readout, lung cancer cells – cell-based, A549, JC-1 fluorescence, basal, 24 h, 100 nL, profiling panel (AID 1138).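 Note: A549 lung adenocarcinoma cells under basal conditions with no added stimulus; test concentration not given here.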 Conditions: higher = more signal.
Test [18] concerns Lefty1. In words: Lefty1 protein binding to printed compounds – biochemical, small-molecule microarray, 635/667 nm fluorescence, primary screen (AID 1139). Conditions: fluorescence 635/667, higher = more signal.
Test [19] concerns wheat germ agglutinin (Triticum aestivum), Alexa647-labelled. In words: Alexa647-WGA lectin binding to printed small molecules – biochemical, small-molecule microarray, 635/667 nm fluorescence, artefact control for SMM control-protein annotation, profiling panel (AID 1140).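 Note: score merges 667 nm feature emission with signal to noise over triplicate slides.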 Conditions: WGA-A647 binding, 635 nm fluorescence, higher = more signal.
Test [20] concerns the target Luciferin 4-monooxygenase (Photinus pyralis) (UniProt P08659). The experiment in a line: inhibition of purified Photinus pyralis luciferase – biochemical, luminescence, purified enzyme, 2006 set, primary screen (AID 1141).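 Note: cell-free assay with purified firefly luciferase at 100 ng per well in PBS; test concentration not given here.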 As to conditions: purified firefly luciferase, SteadyGlo luminescence, 30 min; higher = more signal, called active from +8 up or from −8 down.

Molecules are shown by their SMILES. Active and inactive are the calls of the source.

Chain of Concanavalin-A (Canavalia ensiformis) (P02866 whole entry, looked up): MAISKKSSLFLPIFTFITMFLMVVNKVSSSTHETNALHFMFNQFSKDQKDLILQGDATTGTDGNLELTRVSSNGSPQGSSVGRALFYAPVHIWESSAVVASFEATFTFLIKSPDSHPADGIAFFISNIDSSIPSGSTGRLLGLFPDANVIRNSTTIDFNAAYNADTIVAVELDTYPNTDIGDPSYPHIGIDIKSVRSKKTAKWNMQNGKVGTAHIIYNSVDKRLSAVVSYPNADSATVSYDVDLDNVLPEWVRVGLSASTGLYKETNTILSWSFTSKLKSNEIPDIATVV
Chain of Follistatin (Homo sapiens) (P19883 whole entry, looked up): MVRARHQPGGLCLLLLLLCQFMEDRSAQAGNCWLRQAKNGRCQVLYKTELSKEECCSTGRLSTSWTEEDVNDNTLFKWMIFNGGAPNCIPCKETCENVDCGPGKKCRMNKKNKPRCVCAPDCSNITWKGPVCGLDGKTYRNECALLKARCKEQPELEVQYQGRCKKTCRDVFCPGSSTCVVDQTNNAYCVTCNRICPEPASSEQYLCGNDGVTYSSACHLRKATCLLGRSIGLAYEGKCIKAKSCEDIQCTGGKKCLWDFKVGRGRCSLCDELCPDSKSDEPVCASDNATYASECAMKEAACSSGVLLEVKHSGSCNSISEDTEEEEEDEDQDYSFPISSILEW
Chain of Focal adhesion kinase 1 (Homo sapiens) (Q05397 whole entry, looked up): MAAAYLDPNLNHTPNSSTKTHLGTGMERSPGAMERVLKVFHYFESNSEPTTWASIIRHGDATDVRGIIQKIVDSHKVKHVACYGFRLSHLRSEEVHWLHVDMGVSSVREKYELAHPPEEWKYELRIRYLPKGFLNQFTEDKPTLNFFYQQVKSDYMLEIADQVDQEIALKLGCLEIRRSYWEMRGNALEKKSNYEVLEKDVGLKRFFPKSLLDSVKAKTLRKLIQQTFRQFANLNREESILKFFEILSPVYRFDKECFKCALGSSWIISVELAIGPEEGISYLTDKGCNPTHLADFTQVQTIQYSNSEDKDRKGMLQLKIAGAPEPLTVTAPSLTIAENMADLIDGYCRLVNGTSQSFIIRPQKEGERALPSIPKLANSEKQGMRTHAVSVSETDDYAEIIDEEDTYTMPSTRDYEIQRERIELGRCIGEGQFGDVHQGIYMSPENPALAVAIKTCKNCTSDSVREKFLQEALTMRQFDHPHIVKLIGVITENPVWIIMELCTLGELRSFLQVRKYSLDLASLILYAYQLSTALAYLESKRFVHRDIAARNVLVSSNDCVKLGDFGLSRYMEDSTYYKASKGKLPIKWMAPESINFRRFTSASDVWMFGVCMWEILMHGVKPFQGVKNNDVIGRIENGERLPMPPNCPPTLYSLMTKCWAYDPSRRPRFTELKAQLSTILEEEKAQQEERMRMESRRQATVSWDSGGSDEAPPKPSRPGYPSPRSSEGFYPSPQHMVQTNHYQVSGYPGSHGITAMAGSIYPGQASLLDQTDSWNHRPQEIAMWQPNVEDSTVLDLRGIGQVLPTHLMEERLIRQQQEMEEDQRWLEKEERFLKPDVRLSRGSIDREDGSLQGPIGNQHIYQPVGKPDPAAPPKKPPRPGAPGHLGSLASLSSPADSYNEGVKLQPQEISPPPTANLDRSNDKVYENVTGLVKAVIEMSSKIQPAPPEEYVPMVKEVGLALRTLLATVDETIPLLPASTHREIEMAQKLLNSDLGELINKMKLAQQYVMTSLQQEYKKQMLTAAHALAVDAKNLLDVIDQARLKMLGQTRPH
Chain of Fibroblast growth factor 2 (Homo sapiens) (P09038 whole entry, looked up): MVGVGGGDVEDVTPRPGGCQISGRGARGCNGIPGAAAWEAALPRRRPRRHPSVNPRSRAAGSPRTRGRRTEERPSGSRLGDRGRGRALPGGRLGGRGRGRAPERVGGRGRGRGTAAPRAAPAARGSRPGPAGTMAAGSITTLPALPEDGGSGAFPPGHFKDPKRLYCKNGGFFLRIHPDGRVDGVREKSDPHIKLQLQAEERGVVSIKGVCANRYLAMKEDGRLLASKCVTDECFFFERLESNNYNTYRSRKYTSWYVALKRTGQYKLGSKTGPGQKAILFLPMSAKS
Chain of Luciferin 4-monooxygenase (Photinus pyralis) (P08659 whole entry, looked up): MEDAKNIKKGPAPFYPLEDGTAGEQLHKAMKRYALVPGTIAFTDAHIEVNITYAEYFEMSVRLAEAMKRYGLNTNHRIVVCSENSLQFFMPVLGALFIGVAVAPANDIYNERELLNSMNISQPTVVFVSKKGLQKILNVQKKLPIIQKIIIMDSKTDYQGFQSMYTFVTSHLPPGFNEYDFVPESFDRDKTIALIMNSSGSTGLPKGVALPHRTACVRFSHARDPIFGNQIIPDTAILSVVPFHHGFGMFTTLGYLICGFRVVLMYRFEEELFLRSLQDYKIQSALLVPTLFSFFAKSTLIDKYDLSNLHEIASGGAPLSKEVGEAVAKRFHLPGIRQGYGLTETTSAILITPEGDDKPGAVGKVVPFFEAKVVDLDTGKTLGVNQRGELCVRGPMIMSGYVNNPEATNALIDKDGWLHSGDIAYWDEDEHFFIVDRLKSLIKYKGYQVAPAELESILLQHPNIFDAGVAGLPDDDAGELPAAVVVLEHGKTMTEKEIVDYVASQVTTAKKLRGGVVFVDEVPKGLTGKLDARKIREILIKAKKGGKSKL
Chain of Albumin (Bos taurus) (P02769 whole entry, looked up): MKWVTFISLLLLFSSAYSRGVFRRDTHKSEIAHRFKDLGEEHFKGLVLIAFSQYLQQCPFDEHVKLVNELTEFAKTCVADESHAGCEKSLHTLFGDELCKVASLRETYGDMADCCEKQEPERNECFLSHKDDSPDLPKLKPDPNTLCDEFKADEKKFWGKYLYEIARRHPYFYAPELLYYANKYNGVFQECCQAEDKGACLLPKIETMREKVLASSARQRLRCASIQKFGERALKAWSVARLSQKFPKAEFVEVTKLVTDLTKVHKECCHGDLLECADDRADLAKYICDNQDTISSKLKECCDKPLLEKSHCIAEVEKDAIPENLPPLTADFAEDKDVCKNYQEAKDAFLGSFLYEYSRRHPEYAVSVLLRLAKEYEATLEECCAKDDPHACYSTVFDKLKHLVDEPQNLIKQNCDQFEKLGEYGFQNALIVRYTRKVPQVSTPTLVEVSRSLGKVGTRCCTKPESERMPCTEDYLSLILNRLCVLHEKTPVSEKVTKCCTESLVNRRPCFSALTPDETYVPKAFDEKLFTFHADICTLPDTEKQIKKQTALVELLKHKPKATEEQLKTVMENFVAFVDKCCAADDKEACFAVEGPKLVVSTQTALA

On to `C=CCOC(=O)[C@H]1[C@@H]2C(=O)O[C@@H](c3ccccc3)[C@@H](c3ccccc3)N2[C@@H](c2ccc(OCCOC(=O)[C@@H]3C[C@@H]4C(=O)N[C@@H](Cc5ccccc5)C(=O)N4[C@@H]3c3ccc(O)cc3)cc2)[C@]12C(=O)Nc1ccc(I)cc12`, for which the composite z-score in test [1] was -0.257; in [3] it was 0.698; in [4], -0.092; in test [5], 0.218; in [6] it was 1.33; in test [7], -0.052. Besides, the composite z-score in [8] is 1.16; in [9], 0.915; in test [10] it was 0.92; in test [11], 1.15; in test [12], 1.15; in test [13], 0.307. The composite z-score in test [14] is -0.0558; in test [15], 1.4; in [16], 1.25; in [18], 0.924; in test [19], 0.0495. Moreover, in test [2], the composite Z-score is 0.661 (inactive). Moreover, the z-score in test [17] was -1.28; in test [20] it was -0.409 (inactive).

With `COC(=O)c1c2oc(c1C(=O)OC)C(=O)N[C@H](Cc1ccccc1)Cn1cc(nn1)C1(CCCCC1)NC(=O)N[C@H](CO)CC2`, the composite z-score is 0.264 in test [1]; -0.0113 in test [3]; -0.15 in test [4]; 0.765 in [5]; 0.856 in test [6]; 0.474 in [7]. Further, the composite z-score was 0.0112 in [8]; -0.2 in test [9]; -1.71 in test [10]; 0.633 in [11]; -0.594 in test [12]; 0.714 in test [13]. Besides, the composite z-score in [14] is -0.252; in test [15] it was -0.328; in [16], 0.94; in test [18], 0.114; in [19], 0.722. In [2], the composite Z-score was 0.605 (inactive). Further, the z-score in test [17] was -0.318; in test [20], 0.181 (inactive).

Consider `COc1ccc([Si](C)(C)[C@H]2[C@H](CCO)O[C@@]3(C(=O)N(Cc4ccccc4)c4ccc(NC(=O)[C@H](C)O)cc43)[C@@H]2C)cc1`, for which the composite z-score was 0.639 in [1]; 0.372 in test [3]; -0.0274 in test [4]; 0.48 in test [5]; 2.28 in test [6]; -0.298 in test [7]. Further, the composite z-score was determined as 0.463 in [8]; 0.0883 in test [9]; 0.473 in [10]; 0.779 in [11]; 1.16 in test [12]; 0.361 in test [13]. Besides, the composite z-score in test [14] is 0.967; in test [15] it was 0.578; in test [16], -0.145; in test [18] it was 0.575; in test [19], 0.75. In addition, the composite Z-score in test [2] was 0.393 (inactive). Moreover, the figures for the z-score in test [17] and in test [20] were -0.924 and -0.355 (inactive), respectively.

In the case of `CCCCC(=C=CC[C@H](O)c1ccccc1OCCO)CCO`, the composite z-score in test [1] is 0.0552; in test [3] it was -0.16; in [4], -0.164; in [5] it was 0.524; in [6], 1.91; in test [7], 0.0655. Further, the composite z-score in [8] is 0.597; in test [9], -0.336; in test [10], -0.14; in test [11] it was 2.08; in test [12] it was 0.118; in [13], 0.0679. For the same molecule, the composite z-score in test [14] is -0.472; in [15], 0.689; in test [16], 0.749; in test [18], 0.342; in test [19] it was -0.298. Besides, the composite Z-score in test [2] is 0.849 (inactive). Further, the z-score in test [17] was -0.378; in test [20], 0.207 (inactive).

For the molecule `COc1cc(CO)cc(I)c1O[C@H]1C=C(C(=O)NCCO)C[C@@H](N(CCN2CCOCC2)C(=O)C2CCCO2)[C@@H]1O` (stereo not given in full), the composite z-score was -0.184 in test [1]; 0.0261 in [3]; -0.0684 in test [4]; -0.107 in [5]; -0.61 in [6]; -0.0581 in test [7]. Further, the composite z-score in test [8] was -0.0878; in test [9] it was 0.365; in test [10], -0.0855; in test [11], 0.0704; in test [12] it was 0.413; in test [13] it was 0.192. Moreover, the composite z-score was -0.0246 in [14]; 0.132 in test [15]; 0.144 in [16]; 0.159 in [18]; -0.139 in test [19]. Also, the composite Z-score in [2] was 0.204 (inactive). Also, the z-score is 1.48 in test [17] and -0.91 (inactive) in [20].
